Compound activity: PubChem BioAssay, several laboratories
PAFAH1B3 FP inh: PAFAH1B3 (human) inhibition | hit rate 0.28% among 340,000 | recombinant PAFAH1B3, FP-rhodamine probe, fluorescence polarization | Q15102 | inhibition, % at 3.39 µM;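 active means inhibition above the screen-wide average of all tested compounds plus 3 SD, cut at about 25% in these data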
Target sequence (Q15102 whole entry, looked up): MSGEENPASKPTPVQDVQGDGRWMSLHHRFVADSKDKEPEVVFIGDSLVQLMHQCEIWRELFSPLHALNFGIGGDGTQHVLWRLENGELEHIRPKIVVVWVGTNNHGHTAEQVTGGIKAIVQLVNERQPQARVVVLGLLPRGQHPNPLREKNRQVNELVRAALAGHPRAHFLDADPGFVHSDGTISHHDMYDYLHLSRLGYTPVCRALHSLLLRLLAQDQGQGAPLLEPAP
pPAFAH FP inh: inhibitors of human plasma PAF acetylhydrolase (pPAFAH); Q13093; recombinant pPAFAH, FP-rhodamine probe fluorescence polarization; inhibition, % at 3.39 µM; hit rate 1.5% among 330,000;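 active means inhibition above the mean inhibition across the screen plus 3 SD, cut at about 25% in these data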;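 further: inhibitors block binding of the rhodamine activity-based probe so polarization drops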
Target sequence (Q13093 whole entry, looked up): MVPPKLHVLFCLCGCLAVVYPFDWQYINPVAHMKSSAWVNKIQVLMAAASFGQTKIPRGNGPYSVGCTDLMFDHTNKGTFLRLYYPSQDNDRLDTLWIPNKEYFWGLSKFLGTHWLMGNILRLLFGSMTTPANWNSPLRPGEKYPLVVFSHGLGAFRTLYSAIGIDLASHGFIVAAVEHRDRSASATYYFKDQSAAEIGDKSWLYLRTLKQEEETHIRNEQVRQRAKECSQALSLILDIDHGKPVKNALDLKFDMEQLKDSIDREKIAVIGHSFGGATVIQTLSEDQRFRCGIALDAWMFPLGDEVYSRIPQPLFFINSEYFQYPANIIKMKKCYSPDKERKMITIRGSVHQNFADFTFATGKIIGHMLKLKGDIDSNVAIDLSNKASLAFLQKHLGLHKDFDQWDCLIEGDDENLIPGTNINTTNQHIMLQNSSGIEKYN
PAFAH1B2 inh: PAFAH1B2 (human) inhibition; P68402; recombinant PAFAH1B2, FP-rhodamine activity probe, fluorescence polarization; inhibition, % at 3.39 µM; hit rate 1.2% among 340,000; AID 492953;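 active means inhibition above the mean of all tested compounds plus 3 SD, cut at about 24% in these data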
M18AAP inhibitor: PfM18AAP enzyme inhibition. recombinant PfM18AAP, H-Glu-NHMec fluorogenic cleavage. inhibition, % at 7.35 µM. hit rate 1.2% among 290,000. AID 1822;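 active means inhibition above the campaign mean inhibition over all tested compounds plus 3 SD, cut at about 28% in these data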
PAFAH2 FP inh: PAFAH2 (human) inhibition. AID 492956. hit rate 0.99% among 340,000. inhibition, % at 3.39 µM. Q99487. recombinant PAFAH2, FP-rhodamine activity probe, fluorescence polarization;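 active means inhibition above the mean over all tested compounds plus 3 SD, cut at about 30% in these data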;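 further: inhibitors block probe labeling of enzyme so polarization drops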
Pemphigus Ab inh: human desmoglein-3 autoantibody binding inhibition. P32926. DSG3-coupled beads, scFv-anti-DSG3-GFP binding, flow cytometry; active compounds read low. binding (percent of control), % at 10 µM. hit rate 0.48% among 310,000. AID 588358;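 active means binding more than 3 SD below its plate's average and above zero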;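 further: hits lower antibody fragment binding to DSG3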
Hits are given with their value. In the library only some 3.8% were active in any assay of this set; here they are far more common.

COc1ccc(NC(=O)Nc2ccccc2OC)cc1 was read as PAFAH1B3 FP inh inactive, pPAFAH FP inh inactive, PAFAH1B2 inh inactive, M18AAP inhibitor inactive, PAFAH2 FP inh inactive and Pemphigus Ab inh inactive.
For CCOC(=O)c1c(NC(=O)CSc2nnc(C)s2)sc2c1CCC(CC)C2 (stereo unspecified) the results were PAFAH1B3 FP inh inactive, pPAFAH FP inh 26, PAFAH1B2 inh inactive, M18AAP inhibitor inactive and PAFAH2 FP inh inactive.
Screening CCOc1ccc(Br)cc1C1=NN(C(C)=O)C(c2ccc([N+](=O)[O-])s2)O1 (stereo unspecified) returned PAFAH1B3 FP inh inactive, PAFAH1B2 inh inactive, M18AAP inhibitor inactive, PAFAH2 FP inh 39 and Pemphigus Ab inh inactive.
Screening Cc1ccc(SCC2(O)CCN(C(=O)c3ccc(Cl)cc3)CC2)cc1 returned PAFAH1B3 FP inh inactive, pPAFAH FP inh 28, PAFAH1B2 inh inactive, M18AAP inhibitor inactive and PAFAH2 FP inh inactive.
For CCOC(=O)c1c(NC(=S)Nc2ccccc2)sc2c1CCN(CCc1ccccc1)C2 the results were pPAFAH FP inh inactive and M18AAP inhibitor inactive.
CN(C)[C@@H]1C(=O)C(C(=O)NCN2CCCC2)=C(O)[C@@]2(O)C(=O)C3=C(O)c4c(O)cccc4[C@@](C)(O)C3CC12 (stereo partly specified) was read as M18AAP inhibitor 28.
For Cc1cc(C)n(-c2ccc(-n3ccnc3)nn2)n1 the results were PAFAH1B3 FP inh inactive, pPAFAH FP inh inactive, PAFAH1B2 inh inactive, M18AAP inhibitor inactive, PAFAH2 FP inh inactive and Pemphigus Ab inh inactive.
`O=C(C[C@@H]1C/C=C\C[C@@H](Cc2ccc(F)cc2)C(=O)OC[C@H]2CCCN2C1=O)N[C@H](CO)Cc1ccccc1` gave PAFAH1B3 FP inh inactive, pPAFAH FP inh inactive, PAFAH1B2 inh 31, PAFAH2 FP inh inactive and Pemphigus Ab inh inactive.
COc1cc([C@@H]2CC=C(C(=O)O)[C@H](c3ccc(Cl)cc3)N2S(=O)(=O)c2ccc(C)cc2)cc(OC)c1OC was read as PAFAH1B3 FP inh inactive, pPAFAH FP inh inactive, PAFAH1B2 inh inactive, PAFAH2 FP inh inactive and Pemphigus Ab inh inactive.
`Cc1ccc(S(=O)(=O)N2[C@@H](c3ccc(F)cc3)C(C(=O)O)=CC[C@H]2c2cccs2)cc1` gave PAFAH1B3 FP inh inactive, pPAFAH FP inh inactive, PAFAH1B2 inh 30, PAFAH2 FP inh inactive and Pemphigus Ab inh inactive.
`NC(=O)CN1CCN(S(=O)(=O)c2ccc(Cl)cc2)CC1` gave PAFAH1B3 FP inh inactive, pPAFAH FP inh inactive, PAFAH1B2 inh inactive, M18AAP inhibitor inactive, PAFAH2 FP inh inactive and Pemphigus Ab inh inactive.
For COc1cc(OC)c2cc(C(=O)N/N=C/c3cccc(OC)c3O)[nH]c2c1 the results were PAFAH1B3 FP inh inactive, pPAFAH FP inh inactive, PAFAH1B2 inh inactive, M18AAP inhibitor inactive, PAFAH2 FP inh inactive and Pemphigus Ab inh inactive.
`O=C(O)c1ccc(S(=O)(=O)Nc2ccc(O)c(Sc3nc4ccccc4s3)c2)cc1` gave PAFAH1B3 FP inh inactive, pPAFAH FP inh inactive, PAFAH1B2 inh inactive, M18AAP inhibitor inactive, PAFAH2 FP inh inactive and Pemphigus Ab inh inactive.
`O=C(O)c1cc(-c2ccc3c(c2)OCO3)nc2ccc(Br)cc12` gave PAFAH1B3 FP inh inactive, pPAFAH FP inh inactive, PAFAH1B2 inh inactive, M18AAP inhibitor inactive, PAFAH2 FP inh inactive and Pemphigus Ab inh 33.
Screening Cc1ccc2cc(CCNS(=O)(=O)c3ccc(Br)cc3)c(=O)[nH]c2c1C returned PAFAH1B3 FP inh inactive, pPAFAH FP inh inactive, PAFAH1B2 inh 30, M18AAP inhibitor inactive, PAFAH2 FP inh inactive and Pemphigus Ab inh inactive.
Screening COc1ccc(NC(=O)COC(=O)c2c(NC(C)=O)sc(C)c2C)cc1 returned Pemphigus Ab inh inactive.
For CC(C)(C)c1ccc(OCCCC(=O)Nc2nnc(C3CC3)s2)cc1 the results were Pemphigus Ab inh inactive.
Screening Cc1cccc(NC(=S)NCC(C)CSc2ccc(Cl)cc2)c1 (stereo unspecified) returned PAFAH1B3 FP inh inactive, pPAFAH FP inh inactive, PAFAH1B2 inh inactive, M18AAP inhibitor inactive, PAFAH2 FP inh inactive and Pemphigus Ab inh inactive.
`O=C1CC2(CCCC2)C(=O)N1CN1CCN(S(=O)(=O)c2cc(F)ccc2F)CC1` gave Pemphigus Ab inh inactive.
Cc1c(NC(=S)N/N=C/c2ccc(Br)cc2)c(=O)n(-c2ccccc2)n1C was read as PAFAH1B3 FP inh inactive, pPAFAH FP inh inactive, PAFAH1B2 inh inactive, M18AAP inhibitor inactive and PAFAH2 FP inh inactive.
`CCc1ccccc1NC(=S)NCCSc1ccc(Cl)cc1` gave PAFAH1B3 FP inh inactive, pPAFAH FP inh 31, PAFAH1B2 inh 37, M18AAP inhibitor inactive and PAFAH2 FP inh inactive.
COc1ccc(NS(=O)(=O)c2ccc(OC)c(NC(=O)CCC3CCCC3)c2)cc1 was read as PAFAH1B3 FP inh inactive, pPAFAH FP inh 27, PAFAH1B2 inh inactive, M18AAP inhibitor inactive, PAFAH2 FP inh inactive and Pemphigus Ab inh inactive.
For CC(=O)c1c(C)nn(CC(=O)NC2CCCN(Cc3ccc(CC(C)C)cc3)C2)c1C (stereo unspecified) the results were PAFAH1B3 FP inh inactive, pPAFAH FP inh inactive, PAFAH1B2 inh inactive, M18AAP inhibitor inactive, PAFAH2 FP inh inactive and Pemphigus Ab inh inactive.
`CNC(=O)c1ccsc1NC(=O)C1CCN(S(=O)(=O)c2ccc(Cl)s2)CC1` gave PAFAH1B3 FP inh inactive, pPAFAH FP inh inactive, PAFAH1B2 inh 27, PAFAH2 FP inh inactive and Pemphigus Ab inh inactive.
Screening COc1ccc(CNc2oc(COc3ccc(Cl)cc3)nc2C#N)cc1 returned PAFAH1B3 FP inh inactive, pPAFAH FP inh inactive, PAFAH1B2 inh 28, M18AAP inhibitor inactive, PAFAH2 FP inh inactive and Pemphigus Ab inh inactive.
Screening O=C(/C=C/c1ccc(O)c([N+](=O)[O-])c1)c1ccc2ccccc2c1 returned PAFAH1B3 FP inh inactive, pPAFAH FP inh 32, PAFAH1B2 inh 29, M18AAP inhibitor inactive, PAFAH2 FP inh 44 and Pemphigus Ab inh inactive.
For COc1cc(S(=O)(=O)Nc2cccc(C)c2)ccc1NC(=O)c1ccncc1 the results were PAFAH1B3 FP inh inactive, pPAFAH FP inh 33, PAFAH1B2 inh inactive, M18AAP inhibitor inactive, PAFAH2 FP inh inactive and Pemphigus Ab inh inactive.
Screening COCc1[nH]nc2c1C(c1ccc(OC)c(OC)c1)C(C#N)=C(N)O2 (stereo unspecified) returned PAFAH1B3 FP inh inactive, pPAFAH FP inh inactive, PAFAH1B2 inh inactive, M18AAP inhibitor inactive, PAFAH2 FP inh inactive and Pemphigus Ab inh inactive.
Screening CCCCOC(=O)Nc1ccc(S(=O)(=O)Nc2ncccn2)cc1 returned pPAFAH FP inh inactive, M18AAP inhibitor inactive and Pemphigus Ab inh inactive.
Screening C=CC(C)n1c(Br)nc2c1c(=O)[nH]c(=O)n2C (stereo unspecified) returned PAFAH1B3 FP inh inactive, pPAFAH FP inh inactive, PAFAH1B2 inh inactive, M18AAP inhibitor inactive, PAFAH2 FP inh inactive and Pemphigus Ab inh inactive.
`CC(=O)Nc1ccc(S(=O)(=O)Nc2ccc(Cc3ccncc3)cc2)cc1` gave PAFAH1B3 FP inh inactive, pPAFAH FP inh 29.4, PAFAH1B2 inh inactive, M18AAP inhibitor inactive, PAFAH2 FP inh inactive and Pemphigus Ab inh inactive.
Screening C#CCn1c(=NC(=O)c2sc3ccccc3c2Cl)sc2cc(S(N)(=O)=O)ccc21 returned PAFAH1B3 FP inh inactive, pPAFAH FP inh inactive, PAFAH1B2 inh inactive, M18AAP inhibitor inactive, PAFAH2 FP inh inactive and Pemphigus Ab inh 109.
Screening O=C(COC(=O)C1CC1)Nc1ccc(Cl)cc1Cl returned PAFAH1B3 FP inh inactive, pPAFAH FP inh inactive, PAFAH1B2 inh inactive, PAFAH2 FP inh 64 and Pemphigus Ab inh inactive.
